DENV2 CPE rescue: inhibitors of DENV2 cytopathic effect, primary screen, cell-based, plate reader, single concentration. DENV2-infected cells, cytopathic effect rescue. CPE inhibition, % at 9.99 µM. hit rate 1.7% among 350,000. AID 651640, 2012; in the data active means CPE inhibition above about 20%, passing the limit was not always enough; inconclusive means no clear call, values can overlap the other calls; tested in BHK-21 cells
ERAP1 inh: human ERAP1 aminopeptidase inhibitors, primary screen, biochemical, single point, plate reader; AID 652197, 2013; hit rate 0.15% among 340,000; Endoplasmic reticulum aminopeptidase 1 (Homo sapiens), Q9NZ08; inhibition, % at 10.7 µM; recombinant ERAP1, Leu-AMC fluorescence, 60 min;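 active means mean replicate inhibition of at least 30%, or all replicates individually reaching that 30% level; inactive means mean below 30% and not every replicate reaching it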
MLL AF4-AF9 inh: inhibitors of AF4 peptide binding to AF9, primary screen, biochemical, AlphaScreen, biotin-AF4 peptide, FLAG-AF9, single point; Protein AF-9 (Homo sapiens), P42568; inhibition, % at 10 µM; hit rate 0.47% among 350,000;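 active means every replicate reaching a set inhibition limit, whatever the replicate mean, cut at about 25% in these data; inconclusive means mean inhibition reaches that limit but some replicates miss it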
RAD52 inh: RAD52 DNA annealing inhibitors, primary screen, biochemical, FRET, single point, set 2; recombinant RAD52 DNA annealing, FRET fluorescence; hit rate 0.46% among 360,000; inhibition, % at 18.7 µM; AID 651710, 2012; DNA repair protein RAD52 homolog (Homo sapiens), P43351;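 active means every replicate showing at least 50% inhibition; inconclusive means mean inhibition at least 50% but not in every replicate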
Target sequence (P43351 whole entry, looked up): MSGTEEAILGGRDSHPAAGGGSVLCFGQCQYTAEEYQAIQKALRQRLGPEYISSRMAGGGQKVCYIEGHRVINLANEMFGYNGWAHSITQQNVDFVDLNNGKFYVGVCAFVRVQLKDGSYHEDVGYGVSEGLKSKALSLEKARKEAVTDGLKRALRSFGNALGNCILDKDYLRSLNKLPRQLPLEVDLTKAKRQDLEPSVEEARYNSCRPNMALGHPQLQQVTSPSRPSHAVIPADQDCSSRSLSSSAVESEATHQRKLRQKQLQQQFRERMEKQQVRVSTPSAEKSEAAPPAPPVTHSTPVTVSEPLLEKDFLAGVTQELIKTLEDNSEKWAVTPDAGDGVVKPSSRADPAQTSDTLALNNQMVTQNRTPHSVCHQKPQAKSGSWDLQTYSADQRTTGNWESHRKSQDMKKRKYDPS
FGF22 binding: binders of human FGF22 protein, primary screen, FGF22 synaptogenesis inhibitor project, biophysical, thermal shift, single point | Fibroblast growth factor 22 (Homo sapiens), Q9HCT0 | recombinant FGF22 thermal shift, SYPRO orange fluorescence; percent of sucrose octasulfate shift, DMSO zero | activity (Tm shift, normalised), % at 9.99 µM | hit rate 1.5% among 340,000 | AID 651658, 2012;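 active means mean Tm shift, scaled 0 neutral to 100 positive control, at about 1.3% or above, every replicate too, limit read from the data; inconclusive means no clear call, values can overlap the other calls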
Target sequence (Q9HCT0 whole entry, looked up): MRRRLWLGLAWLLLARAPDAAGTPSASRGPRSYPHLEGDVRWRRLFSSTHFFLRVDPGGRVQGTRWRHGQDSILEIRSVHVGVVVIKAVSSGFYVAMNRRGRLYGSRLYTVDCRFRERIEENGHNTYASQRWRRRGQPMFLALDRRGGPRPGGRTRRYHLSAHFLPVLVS
A number is an active result; 0 = inactive; ? = inconclusive; - = no result given. A selection: hits, their analogues and other compounds. The true share with any hit is near 4%.

SMILES	DENV2 CPE rescue	ERAP1 inh	MLL AF4-AF9 inh	RAD52 inh	FGF22 binding
Cc1cccc(C)c1NC(=O)C(C)n1c(-c2ccc(=O)[nH]c2)nc2ccccc21 (stereo not given)	20.7	0	0	0	0
C[C@H](CO)N1C[C@H](C)[C@H](CN(C)Cc2ccncc2)Oc2ncc(C#CC3CCCCC3)cc2C1=O	0	0	0	0	0
CO[C@H]1CN(C)C(=O)c2ccc(NS(=O)(=O)CC(F)(F)F)cc2OC[C@H](C)N(CC2CCCCC2)C[C@@H]1C	0	0	0	0	0
COCC#Cc1ccc(CC[C@H]2O[C@H]3CC[C@@H](CO)O[C@H]3C[C@@H]2n2cc(C3CC3)nn2)cc1	0	0	0	0	-
Cc1ccc(C2C(=O)c3ccccc3C2=O)cc1	?	0	0	0	0
O=C(C[C@H]1C[C@@H]2c3cc(NC(=O)C4CCOCC4)ccc3O[C@@H]2[C@@H](CO)O1)NCc1cccc(F)c1	0	0	0	0	0
CS(=O)(=O)N1CC(=O)N2[C@H](CO)[C@@H](c3ccc(C#CC4CCCC4)cc3)[C@@H]2C1	0	0	0	0	-
C[C@@H]1CCCCO[C@@H](CN(C)C(=O)Cc2ccccc2)[C@@H](C)CN([C@H](C)CO)C(=O)c2cc(NS(=O)(=O)c3ccc(Cl)cc3)ccc2O1	25	0	0	0	0
O=C(Cc1cccnc1)N1CC(=O)N2[C@H](CO)[C@@H](c3ccc(C#CC4CCCC4)cc3)[C@H]2C1	?	0	0	0	-
COc1ccc2c3c([nH]c2c1)[C@H](CO)N(S(=O)(=O)c1ccc(C)cc1)CC31CN(C(=O)Cc2cccnc2)C1	27	0	0	0	0
C=CCC[C@@H](Cc1ccc(F)cc1)C(=O)OC[C@@H](NC(=O)[C@@H](CC=C)CC(=O)N[C@H](CO)Cc1ccccc1)C(C)(C)C	25	0	0	0	0
O=C(C[C@H]1C[C@H]2c3cc(NC(=O)Nc4ccccc4)ccc3O[C@H]2[C@@H](CO)O1)NCc1ccccn1	0	0	0	0	-
N#C[C@@H]1[C@H](c2ccccc2C2=CCCCC2)[C@@H](CO)N1C(=O)CN1CCOCC1	0	0	0	0	0
CC(C)(C)OC(=O)N1CCC[C@@H]1C(=O)NCc1ccccc1	0	0	0	0	0
O=C(C[C@H]1C[C@@H]2c3cc(NC(=O)NC4CCCCC4)ccc3O[C@@H]2[C@@H](CO)O1)NCCc1ccccc1	37	0	0	0	0
O=C(Cc1cccnc1)N1CC2(C1)[C@@H](c1ccccc1)[C@@H](CO)N2C(=O)C1CCOCC1	22.3	0	0	0	0
O=C(O)CCCCCN1C(=O)/C(=C\c2cn(-c3ccccc3)nc2-c2cccs2)SC1=S	59.6	0	0	0	0
CC(C)(O)/C=C/C[C@](C)(O)C1CC[C@]2(C)C1[C@H](O[C@H]1O[C@@H](CO)[C@H](O)[C@@H](O)[C@@H]1O)CC1[C@@]3(C)CC[C@H](O)C(C)(C)C3[C@@H](O)C[C@]12C (stereo not given in full)	42.1	-	0	0	0
O=C(C[C@@H]1C[C@@H]2c3cc(NC(=O)Nc4ccccc4F)ccc3O[C@@H]2[C@@H](CO)O1)NC1CCCCC1	0	0	0	0	0
CCC(=O)N1CC[C@H]2[C@H](CO)Nc3ccc(C#Cc4cccnc4)cc3[C@H]21	?	0	0	0	0
Nn1c(SCc2cccc(Oc3ccccc3)c2)nnc1C(F)(F)F	0	0	0	0	43.0
CN1C(=O)c2cc(NC(=O)c3cccc(F)c3)ccc2OC[C@H]2O[C@@H](CC(=O)NCc3ccccc3Cl)CC[C@H]21	0	0	0	0	1.6
COc1ccccc1S(=O)(=O)N1CC[C@H]2[C@H](CO)Nc3ccc(-c4cccc(C#N)c4)cc3[C@H]21	-	-	-	0	-
CN(C)CC(=O)Nc1ccc2c(c1)[C@@H]1C[C@H](CC(=O)NCc3cccnc3)O[C@H](CO)[C@@H]1O2	0	0	0	0	0
N#Cc1ccc(-c2ccc([C@@H]3[C@@H]4CN(Cc5cocn5)C[C@H]3N4)cc2)cc1	98.7	-	-	-	0
SMILES	DENV2 CPE rescue	ERAP1 inh	MLL AF4-AF9 inh	RAD52 inh	FGF22 binding
C[C@@H]1CN([C@H](C)CO)C(=O)c2cccc(NS(=O)(=O)c3ccc(Cl)cc3)c2O[C@@H]1CN(C)S(=O)(=O)c1cccs1	76.3	0	0	0	0
COC(=O)[C@H](Cc1ccccc1)NCCCn1cnc(C(=O)Nc2ccc(C)c(C)c2)n1	0	-	0	0	0
Cc1ccc(NC(=O)C(C)OC(=O)Cc2c[nH]c3ccccc23)cc1 (stereo not given)	0	0	0	0	0
COc1ccc2c3c([nH]c2c1)[C@@H](CO)N(C(=O)Nc1ccc(F)cc1)CC31CCN(S(=O)(=O)c2ccccc2)CC1	70.5	-	0	-	-
COc1ccc2c3c([nH]c2c1)[C@@H](CO)N(C(=O)CN(C)C)CC31CCN(Cc2cncnc2)CC1	0	0	0	0	-
CC(=O)c1cccc(N(C(=O)c2ccco2)C(C(=O)NC2CCCC2)c2ccc(N3CCOCC3)cc2)c1 (stereo not given)	0	0	0	0	43
C[C@H]1CCCCO[C@H](CN(C)C(=O)Nc2ccc(C(F)(F)F)cc2)[C@@H](C)CN([C@@H](C)CO)C(=O)c2cc(NS(=O)(=O)c3ccc(F)cc3)ccc2O1	0	0	0	0	0
O=C(NCC1CCCCC1)[C@@H]1[C@@H](CO)[C@@H]2Cn3c(ccc(-c4ccccc4F)c3=O)[C@H]1N2	0	0	0	0	0
COc1ccc(S(=O)(=O)N[C@H]2C=C[C@@H](CC(=O)N3CCC(Cc4ccccc4)CC3)O[C@H]2CO)cc1	0	0	0	0	0
Oc1ccc(N=Nc2ccc3ccccc3c2)cc1	0	0	26	0	0
COc1ccccc1NC(=S)NCCc1ccc(S(N)(=O)=O)cc1	0	0	0	0	45.8
NC(=O)CSc1nccn1Cc1ccccc1	0	0	0	0	43.0
C=CCC[C@@H](Cc1ccc(F)cc1)C(=O)OCCNC(=O)[C@@H](CC=C)CC(=O)N[C@H](CO)Cc1ccccc1	44	0	0	0	0
CSc1ccc(S(=O)(=O)Nc2ccc(OCC(=O)N3CCOCC3)cc2)cc1	0	0	0	0	43.5
CCc1ccccc1NC(=O)CCS(=O)(=O)c1ccc(OC)cc1	0	0	0	0	0
CCNC(=O)C[C@@H]1CC[C@H]2[C@@H](COc3ccc(NC(=O)C4CCCCC4)cc3C(=O)N2C)O1	0	0	0	0	0
C[C@@H]1CN([C@H](C)CO)C(=O)c2cccc(NS(=O)(=O)c3cn(C)cn3)c2O[C@H]1CN(C)C(=O)Nc1ccc(F)cc1	71.5	0	0	0	0
CCCC(=O)Nc1ccc2c(c1)OC[C@@H](C)N(Cc1ccncc1)C[C@H](C)[C@@H](OC)CN(C)C2=O	25.2	0	0	0	0
CO[C@@H]1CN(C)C(=O)c2ccc(NC(=O)Nc3cccc(Cl)c3)cc2OC[C@H](C)NC[C@@H]1C	0	0	0	0	0

High-throughput results from PubChem.
